About 4,500 (80%) of roughly 5,600 compounds were called active. So high a share suggests a set chosen from earlier hits. A selection follows. Unmarked numbers belong to inactive results. Rule as the data show it: active = inhibition above about 10%; inactive = the rest.

A short description of the experiment: GDH-TPI coupling enzyme inhibitors, artefact control for M. tuberculosis FBA inhibitor project, biochemical, fluorescence, high throughput (AID 652141). The conditions noted are these: GDH-TPI coupled enzyme counterscreen, at 1 µM, hits give high values. A general note: Counterscreens check selectivity or assay interference.
Regarding `C=CCNC(=O)c1ccc2c3n(nc2c1)-c1ccc(C)cc1CO3`, the inhibition was 160% (active).
`C=CCn1cc(-c2cccc(C(F)(F)F)c2)cc(C#N)c1=O`: the inhibition was -2.28%.
Regarding `Cn1cc(-c2ccccc2)cc(C#N)c1=O`, the inhibition was 79.8% (active).
Regarding `O=C(Nc1ncc2c(n1)-c1ccccc1OC2)c1ccc(Cl)cc1`, the inhibition is 82.3% (active).
As to `Cc1cc(C)c(-c2c(O)c3ccccc3n(C)c2=O)c(C)c1`, the inhibition was 61.1% (active).
With `CCN(C(=O)COC(=O)c1ccc(COc2ccc3c(C)cc(=O)oc3c2)cc1)C1CCS(=O)(=O)C1` (centres undefined) the figure was -0.6%.
Take `O=C1C(=O)N(c2ccccc2)C(c2ccccc2)C1c1ccccc1` (centres undefined): the inhibition was 0.69%.
With `COc1ccc(-c2ccc(C(=O)NCCN3CCOCC3)c3occc23)c(C)c1` the figure was 56.7% (active).
In the case of `CCOC(=O)c1c(-c2ccccc2)oc2ccc(OC(=O)N(C)C)cc12`, the inhibition is 164% (active).
Turning to `Oc1ccccc1C1=NN(c2ccccc2)C(c2ccccc2)C1` (centres undefined), the inhibition was 84% (active).
As for `CN(C)CCCNC(=O)c1ccc2[nH]c3ccccc3c2c1`, the inhibition was 96.7% (active).
Under `CN(C(=O)c1ccccn1)c1nnc(-c2ccccn2)s1` stands 520% [above what the read-out allows, likely interference] (active).
Consider `Nc1ccccc1C(=O)NC1CCCCNC1=O` (centres undefined), for which the inhibition was 141% (active).
With `CCOC(=O)N1CCC(NC(=O)c2cnn3ccccc23)CC1`, the inhibition was 33.9% (active).
`CCOC(=O)c1c(-c2ccccc2)oc2ccc(OCC(=O)NN)cc12`: the inhibition is 74.7% (active).
As to `CC(=O)Nc1ccc(-c2nc3ccccc3o2)cc1`, the inhibition was -2.16%.
As to `C=CCc1c(C)nc2cc(-c3ccccc3)[nH]n2c1=O`, the inhibition is 49.2% (active).
Regarding `CC(C)(C)OC(=O)NNc1c2ccccc2nc2ccccc12`, the inhibition is -5.25%.
Under `Cc1nc(COc2cc3oc(=O)cc(C)c3cc2Cl)cs1` stands 171% (active); under `Cc1ccc(Cn2c(C)nc3c(c2=O)c2nc4ccccc4nc2n3Cc2ccco2)cc1`, 48.7% (active).
Regarding `O=C(NCCc1ccccc1)c1ccc2c(c1)N(Cc1ccccc1)CCS2`, the inhibition is 29.2% (active).
In the case of `Cc1nc(NCCN)c(C#N)c2c1COC(C)(C)C2`, the inhibition is 76.9% (active).
For the molecule `CC(C)OCCCNc1ncnc2c1[nH]c1ccc(F)cc12`, the inhibition is 97.1% (active).
Under `Cc1cc(C)c2nc3nc(C)cc(C)c3c(N)c2c1` stands 22.9% (active).
Take `Cc1cc(NC(C)C)n2c(nc3ccccc32)c1C#N`: the inhibition is 181% (active).
As for `O=C(NCCN1CCOCC1)c1cc(-c2cccs2)nc2ccccc12`, the inhibition was -3.18%.
For the molecule `CCN(CC)CCCNC(=O)c1cc2c(=O)[nH]c3ccc(C)cc3c2s1`, the inhibition was 98.2% (active).
With `O=C(Nc1nncs1)c1ccccc1NS(=O)(=O)c1cccs1` the figure was 115% (active); with `O=C1CC2(CCCCC2)Oc2ccc(OCC(=O)N3CCOCC3)cc21`, 0.92%; with `CCc1cc(=O)oc2c(C)c(OCC(=O)N3CC[C@@]4(O)CCCC[C@H]4C3)ccc12`, 99.4% (active).
As for `Cc1c(OC(C)C(=O)N[C@@H](Cc2ccccc2)C(=O)O)ccc2c3c(c(=O)oc12)CCCC3` (some centres undefined), the inhibition is -2.05%.
Consider `CC(C)c1nc(N2CCOCC2)c(C#N)c2c1COC(C)(C)C2`, for which the inhibition was 32.5% (active).
For the molecule `Cc1ccc(-c2nc3ccccc3c(=O)n2-c2ccc(Br)cn2)cc1`, the inhibition was 98.6% (active).
With `CCOC(=O)CSc1nc2c(c(=O)n(Cc3ccccc3Cl)c(=O)n2C)n1C` the figure was 28.5% (active); with `CCN(CC)c1ccc2cc(C(=O)O)c(=O)oc2c1`, 17.4% (active); with `COc1ccc(-c2cc(C(=O)Nc3ccccc3O)c3ccccc3n2)cc1`, 114% (active).
Under `COC(=O)CSc1nc(C)c2ccc(OC)cc2n1` stands -4.3%.
With `C=CCn1c(N)c(C(=O)OCC(C)C)c2nc3ccccc3nc21`, the inhibition was 59.2% (active).
As for `COc1ccc(C2CC(c3cccs3)=NN2c2ccccc2)cc1` (centres undefined), the inhibition is 23.7% (active).
`O=C(c1cc(-c2ccc(Cl)s2)nc2ccccc12)N1CCOCC1`: the inhibition is 83% (active).
As to `CN1CCc2c(sc3c2c(NCc2ccco2)nc2nnnn23)C1`, the inhibition was 183% (active).
As for `COCCNc1cc(-c2ccccc2)nc2cc(-c3cccc(F)c3)nn12`, the inhibition is 133% (active).
Regarding `C#Cc1cc(N2CCN(C(=O)c3ccoc3)CC2)n2nc(-c3cccc(Cl)c3)cc2n1`, the inhibition was 73.9% (active).
Regarding `COc1cc(OC)cc(C(=O)Nc2ccc(-c3nc4ccccc4o3)c(O)c2)c1`, the inhibition is 135% (active).
Take `O=C1NC(c2cccc(Cl)c2)Nc2ccccc21` (centres undefined): the inhibition is 84.8% (active).
Turning to `CCCCC(NS(=O)(=O)c1ccc(C)cc1)C(=O)Oc1ccc2c3c(c(=O)oc2c1)CCC3` (centres undefined), the inhibition was 68.4% (active).
Under `COc1cccc2[nH]c(C(=O)NCCc3ccccc3)cc12` stands 961% [above what the read-out allows, likely interference] (active); under `O=C(NCCN1CCN(Cc2ccccc2)CC1)c1cc2c(=O)[nH]c3ccccc3c2s1`, 125% (active); under `CCCCOc1ccc(-c2nnc(-c3ccco3)o2)cc1`, 140% (active).
As for `CC(C)C1Nc2c(C(=O)O)cccc2C(Nc2ccccc2C(=O)O)C1(C)C` (centres undefined), the inhibition is 87.3% (active).
For the molecule `CCOC(=O)COc1nc(C)cc(C(F)(F)F)c1C#N`, the inhibition was 36.8% (active).
Under `COc1ccc2c3c(c(=O)oc2c1OCC(=O)C(C)(C)C)CCCC3` stands 51% (active); under `O=C(O)/C=C/c1cn(-c2ccccc2)nc1-c1cccs1`, 76.6% (active).
As for `COc1ccc(-c2cn3ccc(C)cc3n2)cc1`, the inhibition is -5%.
Under `Cc1cnc(C(=O)OCC(=O)N2CCc3ccccc32)cn1` stands 99.3% (active); under `CC(=O)c1sc2nc(SCC(=O)N3CCCCC3)[nH]c(=O)c2c1C`, 55.4% (active).
With `CCC(=O)Nc1c(S(=O)(=O)c2ccccc2)c2nc3ccccc3nc2n1Cc1ccccc1`, the inhibition was 150% (active).
Under `COc1ccc2oc(=O)c(C(=O)NCc3ccccn3)cc2c1` stands -4.05%.
Under `O=C1OCCN1C(=O)[C@H]1[C@H](c2ccc(F)cc2)C(c2ccccc2)=NN1c1ccc(Br)cc1` stands 38.6% (active).
Regarding `COc1ccc2c(c1OC)C(=O)N(c1ncn[nH]1)C2`, the inhibition is 53% (active).
As to `CCOC(=O)c1[nH]c2ccc(OC)cc2c1NC(=O)N1CCOCC1`, the inhibition is 100% (active).
Take `CCCc1nc2oc3c(=O)[nH]cnc3c2c2c1COC(C)(C)C2`: the inhibition was 101% (active).
As to `O=c1oc2ccccc2cc1-c1cn(-c2ccccc2)c(=S)[nH]1`, the inhibition was 13.5% (active).
Take `CCOC(=O)c1[nH]c2ccc(OC)cc2c1NC(=O)CCN1CCN(Cc2ccccc2)CC1`: the inhibition was -6.9%.
As to `CCc1c(C)nc2cc(C)[nH]n2c1=O`, the inhibition is 41.7% (active).
Under `COc1ccc(-n2cc(CNC3CCOCC3)c(-c3cccc(F)c3)n2)cc1` stands 15.8% (active).
On to `CCN1CCN(C(=O)c2cc3cc4ccc(OC)cc4nc3s2)CC1`, for which the inhibition was 74.1% (active).
As to `O=C(CCc1ccccc1)Nc1cccc(-c2nnc(-c3ccco3)o2)c1`, the inhibition is 69.8% (active).
Take `CN(C)c1ccc(/C=N/NC(=O)C(O)c2ccc(Br)cc2)cc1` (centres undefined): the inhibition is 64% (active).
Under `CCC(C)N(C(=O)COC(=O)C1C(C(=O)OC)=C(C)NC(C)=C1C(=O)OC)C1CCS(=O)(=O)C1` (centres undefined) stands 111% (active); under `Cn1cccc1-c1nc2ccccc2n1C`, 9.72%; under `Cc1noc(C)c1COc1ccc2ccc(=O)oc2c1`, 42.7% (active).
Consider `Cc1cc(C)c2c(n1)nn1c(-n3ccnc3)cc(C)nc21`, for which the inhibition was -4.63%.
With `COc1ccc2oc(=O)c(C(=O)N3CCCC3)cc2c1`, the inhibition is 99.7% (active).
Under `COCCCNC(=O)/C(C#N)=C/c1c(N2CCCCCC2)nc2ccccn2c1=O` stands 50.5% (active); under `CCc1c(C)nc2cc(-c3cccs3)[nH]n2c1=O`, 19.6% (active).
Under `COCCCn1c(C(=O)NC2CCCCC2)cc2c(=O)n3cccc(C)c3nc21` stands 53.1% (active).
For `CCCNC(=O)c1c(N)n(-c2ccc(S(N)(=O)=O)cc2)c2nc3ccccc3nc12`, the inhibition is 3.87%.
Regarding `COc1ccc(-n2cc(CN(C)Cc3n[nH]c(=O)[nH]3)c(-c3cccc(F)c3)n2)cc1`, the inhibition is 37.4% (active).
Under `CC(C)Cn1c(N)c(C(=O)NCc2cccs2)c2nc3ccccc3nc21` stands 29.6% (active); under `Cc1cc(C)c2c(NC(=O)C3CC3)nn(C)c2n1`, 72.7% (active); under `O=C(O)Cc1sc(-c2ccc(C(=O)O)cc2)nc1-c1ccccc1`, -7.95%.
Under `OC[C@@H]1CN(Cc2cccs2)C[C@H](n2cnc3c(Nc4ccccc4)ncnc32)O1` stands 64.2% (active).
With `CCCN(C(=O)CSc1nnc(N)s1)c1c(N)n(Cc2ccccc2)c(=O)[nH]c1=O`, the inhibition is 48% (active).
As for `CNc1nc(-c2ccccc2)cc(-c2ccccc2)n1`, the inhibition is 73.9% (active).
Under `COc1ccc(-c2oc3ncnc(NCCCO)c3c2-c2ccc(OC)cc2)cc1` stands 39.6% (active).
Regarding `Cc1ccc(C2Nc3ccccc3C(=O)N2CCN2CCNC2=O)cc1` (centres undefined), the inhibition is -5.86%.
With `C[C@H](O)[C@@H]1C(=O)N2CCc3c([nH]c4ccccc34)[C@@H]2C[C@@H]1N(C)C(=O)Nc1ccc(F)cc1`, the inhibition is 182% (active).
Consider `COc1cccc(NC(=O)CN(C)C(=O)/C=C/c2cc(OC)ccc2OC)c1`, for which the inhibition is 82.6% (active).
`CCCn1nc2cc(C(=O)NCc3ccccc3)ccc2c1OCC`: the inhibition is -3.32%.
Take `COc1ccccc1N1N=C(c2cccs2)CC1c1ccccc1` (centres undefined): the inhibition was 46.6% (active).
Consider `Cc1ccc2nc(/C(C#N)=C\c3ccc(OC(=O)c4cccs4)cc3)[nH]c2c1`, for which the inhibition is 39% (active).
In the case of `CC(C)n1c(-c2cccs2)nc2ccccc21`, the inhibition was 68.4% (active).
Under `COCCNc1nc(-n2nc(C)cc2C)nc2sc3c(c12)CCCC3` stands 97.7% (active).

A word on the inhibition: it is the relative decrease from the control value, in per cent.

The values above are taken from PubChem BioAssay AID652141 (The Scripps Research Institute Molecular Screening Center, 2013).
